{"source": "PubChem BioAssay (EPA / NIEHS)", "key": {"[1]": {"target": "human Opioid Receptor Mu (Opiate Mu), OPRM1 (gene 4988) (UniProt P35372)", "sequence (P35372 whole entry, looked up)": "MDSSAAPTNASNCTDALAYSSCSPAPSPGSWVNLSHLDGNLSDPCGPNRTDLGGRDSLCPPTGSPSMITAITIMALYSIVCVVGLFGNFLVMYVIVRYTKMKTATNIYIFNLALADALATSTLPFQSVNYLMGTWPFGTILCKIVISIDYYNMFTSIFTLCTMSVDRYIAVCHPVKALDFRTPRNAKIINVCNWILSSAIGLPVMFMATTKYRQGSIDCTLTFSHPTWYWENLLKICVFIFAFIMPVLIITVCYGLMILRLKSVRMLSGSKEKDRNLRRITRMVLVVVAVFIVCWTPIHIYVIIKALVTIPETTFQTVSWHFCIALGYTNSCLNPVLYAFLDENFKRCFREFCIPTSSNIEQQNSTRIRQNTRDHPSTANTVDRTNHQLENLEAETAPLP", "assay": "NVS_GPCR_hOpiate_mu: NovaScreen (NVS) G Protein-Coupled Receptor Assay for human Opioid Receptor Mu (Opiate Mu) (AID 2283290);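 further: hits lower bound tracer signal versus DMSO meaning displacement of the ligand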", "procedure,_shortened": "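Here, radioligand binding to CHO-extracted receptor was measured after 2.5 h using filter-based scintillation detection. Initial single-concentration screening used 25 uM in duplicate with plate controls; confirmed actives went to concentration-response testing.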"}, "[2]": {"tested_on": "guinea pig Atrionatriuretic Peptide Receptor A (ANPA), gene 100135578", "assay": "NVS_GPCR_gANPA: NovaScreen (NVS) G Protein-Coupled Receptor Assay for guinea pig Atrionatriuretic Peptide Receptor A (ANPA) (AID 2283291)", "procedure,_shortened": "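Radioligand binding to guinea pig cerebellar membranes was measured after 1 h by filter-based scintillation counting. Chemicals were tested in duplicate at 25 uM, with hits run in concentration-response to a maximum of 50 uM. Binding loss was fitted against DMSO.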"}, "[3]": {"target": "rat Serotonin, 5-Hydroxytryptamine Receptor 1 (5HT1), Non-Selective Binding, Htr1a (gene 24473) (UniProt P19327)", "sequence (P19327 whole entry, looked up)": "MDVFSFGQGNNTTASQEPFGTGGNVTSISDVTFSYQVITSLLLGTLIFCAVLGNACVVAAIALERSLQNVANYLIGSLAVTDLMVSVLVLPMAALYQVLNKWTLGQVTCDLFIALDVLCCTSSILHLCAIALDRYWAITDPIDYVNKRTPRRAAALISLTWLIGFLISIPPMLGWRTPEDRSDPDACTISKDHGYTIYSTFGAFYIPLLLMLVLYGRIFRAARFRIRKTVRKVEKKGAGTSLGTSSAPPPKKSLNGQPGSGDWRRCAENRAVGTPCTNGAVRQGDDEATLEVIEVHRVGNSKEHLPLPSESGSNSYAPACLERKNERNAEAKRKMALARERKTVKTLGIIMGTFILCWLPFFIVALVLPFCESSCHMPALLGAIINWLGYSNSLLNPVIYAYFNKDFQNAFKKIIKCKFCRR", "assay": "NVS_GPCR_r5HT1_NonSelective: NovaScreen (NVS) G Protein-Coupled Receptor Assay for rat Serotonin, 5-Hydroxytryptamine Receptor 1 (5HT1), Non-Selective Binding (AID 2283286)", "procedure,_shortened": "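Rat cortical membranes, radioligand displacement, 1 h incubation, read by filter scintillation. Primary screen in duplicate at 25 uM. Hits (e.g. ≥30% inhibition) went to concentration-response up to 50 uM, fitted as loss of binding versus DMSO.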"}, "[4]": {"target": "rat Adrenergic, Alpha 1, Non-selective Receptor (Adra1), Adra1a (gene 29412) (UniProt P43140)", "sequence (P43140 whole entry, looked up)": "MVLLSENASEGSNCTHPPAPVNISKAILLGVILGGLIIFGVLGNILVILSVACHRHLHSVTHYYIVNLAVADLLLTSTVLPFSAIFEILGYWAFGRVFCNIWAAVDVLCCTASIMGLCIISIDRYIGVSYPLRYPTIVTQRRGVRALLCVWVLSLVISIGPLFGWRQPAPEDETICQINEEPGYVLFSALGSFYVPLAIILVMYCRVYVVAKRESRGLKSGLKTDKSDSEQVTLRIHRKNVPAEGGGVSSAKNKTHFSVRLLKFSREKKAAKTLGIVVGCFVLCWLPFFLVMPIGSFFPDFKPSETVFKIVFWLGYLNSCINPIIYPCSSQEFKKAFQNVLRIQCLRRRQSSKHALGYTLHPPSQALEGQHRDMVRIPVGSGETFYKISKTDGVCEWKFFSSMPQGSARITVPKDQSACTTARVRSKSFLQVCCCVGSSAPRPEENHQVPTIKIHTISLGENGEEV", "assay": "NVS_GPCR_rAdra1_NonSelective: NovaScreen (NVS) G Protein-Coupled Receptor Assay for rat Adrenergic, Alpha 1, Non-selective Receptor (Adra1) (AID 2283289)", "procedure,_shortened": "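Rat forebrain membranes; radioligand displacement read by filter-based scintillation counting 1 h after dosing. Primary screen in duplicate at 25 uM; hits (e.g. ≥30% inhibition) rerun as concentration–response to 50 uM max. Fitted versus DMSO.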"}, "[5]": {"target": "human Thromboxane A2 Receptor (TXA2), TBXA2R (gene 6915) (UniProt P21731)", "sequence (P21731 whole entry, looked up)": "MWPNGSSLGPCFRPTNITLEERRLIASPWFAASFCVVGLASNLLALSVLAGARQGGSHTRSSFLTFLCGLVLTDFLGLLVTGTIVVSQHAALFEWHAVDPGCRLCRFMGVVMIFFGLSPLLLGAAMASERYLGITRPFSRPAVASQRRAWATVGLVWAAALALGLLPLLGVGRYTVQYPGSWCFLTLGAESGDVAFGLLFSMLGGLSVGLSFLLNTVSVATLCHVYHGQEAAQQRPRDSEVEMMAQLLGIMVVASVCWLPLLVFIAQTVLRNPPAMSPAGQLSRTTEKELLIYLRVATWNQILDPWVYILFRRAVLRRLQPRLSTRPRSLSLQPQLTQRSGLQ", "assay": "NVS_GPCR_hTXA2: NovaScreen (NVS) G Protein-Coupled Receptor Assay for human Thromboxane A2 Receptor (TXA2) (AID 2283282);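 further: actives reduce bound radioligand signal relative to DMSO baseline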", "procedure,_shortened": "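Human platelet membranes tested for radioligand displacement by filtration and scintillation counting 1 h post-dose. Screened in duplicate at 25 uM; activity fitted as signal loss relative to DMSO.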"}, "[6]": {"tested_on": "rabbit Platelet Activating Factor Receptor (PAF), gene 100354046", "assay": "NVS_GPCR_rabPAF: NovaScreen (NVS) G Protein-Coupled Receptor Assay for rabbit Platelet Activating Factor Receptor (PAF) (AID 2283287)", "procedure,_shortened": "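Rabbit platelet membrane preparation; radioligand displacement read by filter-based scintillation counting 1 h after dosing, loss of signal versus DMSO. Primary screen in duplicate at 25 uM, actives followed up in concentration series.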"}}, "note": "Results filed as inconclusive are left out. Calls of active or inactive are those of the source. How the source made its calls: active means hit-call score of the fitted dose curve at least 0.9, where 1 is the maximum; inconclusive means response in the unintended direction; inactive means score below 0.9.", "data": [{"compound": "CCc1cccc(CC)c1N(COC)C(=O)CCl", "values": [{"measurement": "AC50", "setting": "[1]", "result": "4.96 µM (active)"}, {"measurement": "outcome", "setting": "[2]", "result": "inactive"}]}, {"compound": "CN(C)C(=O)Nc1cccc(C(F)(F)F)c1", "values": [{"measurement": "outcome", "setting": "[3]", "result": "inactive"}]}, {"compound": "CCOP(=O)(OCC)Oc1cc(C)nc(C(C)C)n1", "values": [{"measurement": "outcome", "setting": "[3]", "result": "inactive"}]}, {"compound": "Nc1nc(N)nc(NC2CC2)n1", "values": [{"measurement": "outcome", "setting": "[4]", "result": "inactive"}]}, {"compound": "COc1cc(OC)nc(Sc2cccc(Cl)c2C(=O)O)n1", "values": [{"measurement": "AC50", "setting": "[5]", "result": "4.45 µM (active)"}]}, {"compound": "FC(F)C(F)(F)OCC(Cn1cncn1)c1ccc(Cl)cc1Cl", "note": "(stereo not drawn)", "values": [{"measurement": "outcome", "setting": "[5]", "result": "inactive"}, {"measurement": "AC50", "setting": "[1]", "result": "9.52 µM (active)"}]}, {"compound": "CC(C)=CC1C(C(=O)OCN2C(=O)C3=C(CCCC3)C2=O)C1(C)C", "note": "(stereo not drawn)", "values": [{"measurement": "AC50", "setting": "[6]", "result": "7.72 µM (active)"}, {"measurement": "outcome", "setting": "[4]", "result": "inactive"}]}, {"compound": "CCc1cccc(C)c1N(C(=O)CCl)C(C)COC", "note": "(stereo not drawn)", "values": [{"measurement": "AC50", "setting": "[1]", "result": "5.26 µM (active)"}]}, {"compound": "CCOP(=S)(OCC)Oc1ccc2c(C)c(Cl)c(=O)oc2c1", "values": [{"measurement": "outcome", "setting": "[2]", "result": "inactive"}]}, {"compound": "CCC(=O)Nc1ccc(Cl)c(Cl)c1", "values": [{"measurement": "outcome", "setting": "[3]", "result": "inactive"}]}]}
